According to PubChem BioAssay:
Unmarked numbers belong to inactive results. The source made the active and inactive calls.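 The calls were made as follows, unless noted: active = mean inhibition above 46.68%, the untreated control wells mean plus 3 SD; inactive = the rest.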

Legend:
[1] = target: Nuclear receptor coactivator 3 (Homo sapiens) (UniProt Q9Y6Q9); assay: SRC3 coactivator transcriptional activity inhibitors, confirmation, cell-based, luminescence, quadruplicate (AID 588792;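 active = mean inhibition over 43.08%, the solvent-only control mean plus 3 SD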;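 also: 0% = DMSO treated cells and 100% = gossypol at 36 µM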); details: HEK293 GAL4-SRC3 luciferase reporter, at 3.6 µM, hits give high values
[2] = system: transactivating tegument protein VP16 (Human herpesvirus 1), Gal4-VP16 luciferase reporter; assay: VP16 transactivation inhibitors, counter-screen for SRC3 inhibitor project, cell-based, luminescence, high throughput (AID 588794; in the data active = inhibition above about 30%); details: mammalian cells, VP16-driven luciferase reporter luminescence; at 3.6 µM; hits give high values
[3] = target: Nuclear receptor coactivator 1 (Homo sapiens) (UniProt Q15788); assay: SRC1 coactivator transcriptional activity inhibitors, confirmation, cell-based, luminescence, quadruplicate (AID 588820); details: HEK293 GAL4-SRC1 luciferase reporter, at 3.6 µM, hits give high values;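 also: 0% = DMSO wells and 100% = gossypol 36 µM treated wells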
[4] = VP16 transactivation inhibitors, counter-screen for SRC1 inhibitor project, cell-based, luminescence, high throughput (AID 588824; in the data active = inhibition above about 25%); details: cell-based VP16 transactivation luciferase luminescence; at 3.6 µM; hits give high values
[5] = system: transactivating tegument protein VP16 (Human herpesvirus 1); assay: VP16 transactivation reporter inhibitors, counter-screen for SRC2 inhibitor project, cell-based, luminescence, single concentration (AID 652007; in the data active = inhibition above about 36%); details: cell-based VP16 transactivation luciferase reporter, at 8.9 µM, hits give high values
[6] = target: Nuclear receptor coactivator 2 (Homo sapiens) (UniProt Q15596); assay: SRC2 coactivator transcriptional activity inhibitors, confirmation, cell-based, luminescence, HEK293, triplicate (AID 652008;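 active = mean inhibition above 46.5%, the solvent-only control mean plus 3 SD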;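 also: 0% = DMSO-treated cells and 100% = Gossypol at 36 µM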); details: HEK293 GAL4-SRC2 luciferase reporter, at 8.9 µM, hits give high values
Nuclear receptor coactivator 2 (Homo sapiens), sequence (Q15596 whole entry, looked up, the tested form may be a part): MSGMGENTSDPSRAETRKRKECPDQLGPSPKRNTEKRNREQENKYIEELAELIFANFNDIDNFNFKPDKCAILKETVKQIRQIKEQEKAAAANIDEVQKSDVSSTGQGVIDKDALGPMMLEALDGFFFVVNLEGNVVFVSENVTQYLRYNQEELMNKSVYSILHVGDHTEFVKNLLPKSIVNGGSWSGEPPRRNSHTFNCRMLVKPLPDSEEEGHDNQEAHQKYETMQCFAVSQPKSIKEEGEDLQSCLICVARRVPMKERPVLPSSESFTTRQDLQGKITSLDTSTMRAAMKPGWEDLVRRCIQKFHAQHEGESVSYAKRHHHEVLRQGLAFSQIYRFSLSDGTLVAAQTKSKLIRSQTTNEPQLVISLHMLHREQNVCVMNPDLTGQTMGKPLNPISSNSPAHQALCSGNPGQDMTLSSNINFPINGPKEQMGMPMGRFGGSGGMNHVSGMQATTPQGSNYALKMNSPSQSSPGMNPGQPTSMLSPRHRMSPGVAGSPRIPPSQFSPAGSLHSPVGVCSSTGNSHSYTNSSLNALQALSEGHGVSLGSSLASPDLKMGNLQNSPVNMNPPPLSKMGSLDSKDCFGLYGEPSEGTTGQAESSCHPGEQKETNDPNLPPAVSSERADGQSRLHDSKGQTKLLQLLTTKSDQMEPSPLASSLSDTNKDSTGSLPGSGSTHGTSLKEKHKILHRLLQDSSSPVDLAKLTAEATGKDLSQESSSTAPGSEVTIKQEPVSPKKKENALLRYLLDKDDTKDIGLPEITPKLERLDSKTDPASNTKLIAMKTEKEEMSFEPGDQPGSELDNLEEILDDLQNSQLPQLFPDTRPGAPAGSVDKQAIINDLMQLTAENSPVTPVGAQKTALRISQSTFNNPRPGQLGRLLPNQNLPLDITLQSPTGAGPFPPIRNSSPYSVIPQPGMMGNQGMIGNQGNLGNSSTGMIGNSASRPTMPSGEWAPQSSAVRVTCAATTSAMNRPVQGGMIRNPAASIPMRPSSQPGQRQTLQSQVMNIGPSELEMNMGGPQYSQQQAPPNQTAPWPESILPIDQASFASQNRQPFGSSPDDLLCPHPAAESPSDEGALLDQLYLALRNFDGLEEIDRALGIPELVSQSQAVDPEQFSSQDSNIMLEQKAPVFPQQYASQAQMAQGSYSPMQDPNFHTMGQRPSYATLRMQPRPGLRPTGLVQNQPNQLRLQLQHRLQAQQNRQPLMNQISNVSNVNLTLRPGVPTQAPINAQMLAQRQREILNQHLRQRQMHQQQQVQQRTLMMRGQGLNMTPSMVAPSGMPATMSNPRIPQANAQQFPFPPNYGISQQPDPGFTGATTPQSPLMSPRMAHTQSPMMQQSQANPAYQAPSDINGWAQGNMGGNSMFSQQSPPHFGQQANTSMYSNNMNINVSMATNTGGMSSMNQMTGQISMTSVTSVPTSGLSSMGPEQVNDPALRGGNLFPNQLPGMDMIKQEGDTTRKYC

Nuclear receptor coactivator 3 (Homo sapiens), sequence (Q9Y6Q9 whole entry, looked up, the tested form may be a part): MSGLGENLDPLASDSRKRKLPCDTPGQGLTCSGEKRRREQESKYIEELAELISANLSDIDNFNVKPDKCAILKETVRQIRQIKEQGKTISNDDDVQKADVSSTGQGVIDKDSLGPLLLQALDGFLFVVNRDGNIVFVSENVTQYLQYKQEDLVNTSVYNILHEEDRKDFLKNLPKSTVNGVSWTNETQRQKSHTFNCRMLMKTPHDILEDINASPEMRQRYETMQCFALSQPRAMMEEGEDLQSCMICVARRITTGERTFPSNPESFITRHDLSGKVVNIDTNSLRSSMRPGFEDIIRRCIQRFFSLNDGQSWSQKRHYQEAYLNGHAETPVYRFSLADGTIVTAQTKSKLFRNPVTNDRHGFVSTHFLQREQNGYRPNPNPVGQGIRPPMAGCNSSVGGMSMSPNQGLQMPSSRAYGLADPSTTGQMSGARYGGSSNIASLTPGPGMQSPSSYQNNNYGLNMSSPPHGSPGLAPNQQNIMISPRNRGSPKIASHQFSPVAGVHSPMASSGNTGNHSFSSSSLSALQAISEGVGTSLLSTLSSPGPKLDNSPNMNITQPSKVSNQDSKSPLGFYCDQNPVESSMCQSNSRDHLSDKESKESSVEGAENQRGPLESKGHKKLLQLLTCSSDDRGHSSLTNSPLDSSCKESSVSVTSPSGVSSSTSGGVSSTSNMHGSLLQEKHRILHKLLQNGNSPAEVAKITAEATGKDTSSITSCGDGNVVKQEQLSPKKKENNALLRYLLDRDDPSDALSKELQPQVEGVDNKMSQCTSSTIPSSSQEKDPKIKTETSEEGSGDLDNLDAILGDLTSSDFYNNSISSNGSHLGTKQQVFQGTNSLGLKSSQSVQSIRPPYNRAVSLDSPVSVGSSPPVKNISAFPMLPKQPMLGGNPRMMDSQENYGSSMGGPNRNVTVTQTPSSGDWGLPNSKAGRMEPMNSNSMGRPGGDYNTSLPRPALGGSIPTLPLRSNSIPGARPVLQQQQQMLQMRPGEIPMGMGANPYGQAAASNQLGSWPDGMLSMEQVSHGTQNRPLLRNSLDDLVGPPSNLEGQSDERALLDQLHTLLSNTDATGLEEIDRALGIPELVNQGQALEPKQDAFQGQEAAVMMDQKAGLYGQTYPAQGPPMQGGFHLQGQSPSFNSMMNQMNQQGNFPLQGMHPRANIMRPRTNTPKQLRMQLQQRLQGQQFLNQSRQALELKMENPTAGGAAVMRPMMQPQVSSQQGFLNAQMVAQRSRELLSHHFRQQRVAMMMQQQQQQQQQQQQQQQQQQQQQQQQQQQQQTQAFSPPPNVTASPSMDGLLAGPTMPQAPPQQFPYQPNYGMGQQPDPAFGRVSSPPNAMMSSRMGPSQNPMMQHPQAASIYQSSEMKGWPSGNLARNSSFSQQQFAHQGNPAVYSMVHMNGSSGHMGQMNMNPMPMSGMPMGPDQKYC
Nuclear receptor coactivator 1 (Homo sapiens), sequence (Q15788 whole entry, looked up, the tested form may be a part): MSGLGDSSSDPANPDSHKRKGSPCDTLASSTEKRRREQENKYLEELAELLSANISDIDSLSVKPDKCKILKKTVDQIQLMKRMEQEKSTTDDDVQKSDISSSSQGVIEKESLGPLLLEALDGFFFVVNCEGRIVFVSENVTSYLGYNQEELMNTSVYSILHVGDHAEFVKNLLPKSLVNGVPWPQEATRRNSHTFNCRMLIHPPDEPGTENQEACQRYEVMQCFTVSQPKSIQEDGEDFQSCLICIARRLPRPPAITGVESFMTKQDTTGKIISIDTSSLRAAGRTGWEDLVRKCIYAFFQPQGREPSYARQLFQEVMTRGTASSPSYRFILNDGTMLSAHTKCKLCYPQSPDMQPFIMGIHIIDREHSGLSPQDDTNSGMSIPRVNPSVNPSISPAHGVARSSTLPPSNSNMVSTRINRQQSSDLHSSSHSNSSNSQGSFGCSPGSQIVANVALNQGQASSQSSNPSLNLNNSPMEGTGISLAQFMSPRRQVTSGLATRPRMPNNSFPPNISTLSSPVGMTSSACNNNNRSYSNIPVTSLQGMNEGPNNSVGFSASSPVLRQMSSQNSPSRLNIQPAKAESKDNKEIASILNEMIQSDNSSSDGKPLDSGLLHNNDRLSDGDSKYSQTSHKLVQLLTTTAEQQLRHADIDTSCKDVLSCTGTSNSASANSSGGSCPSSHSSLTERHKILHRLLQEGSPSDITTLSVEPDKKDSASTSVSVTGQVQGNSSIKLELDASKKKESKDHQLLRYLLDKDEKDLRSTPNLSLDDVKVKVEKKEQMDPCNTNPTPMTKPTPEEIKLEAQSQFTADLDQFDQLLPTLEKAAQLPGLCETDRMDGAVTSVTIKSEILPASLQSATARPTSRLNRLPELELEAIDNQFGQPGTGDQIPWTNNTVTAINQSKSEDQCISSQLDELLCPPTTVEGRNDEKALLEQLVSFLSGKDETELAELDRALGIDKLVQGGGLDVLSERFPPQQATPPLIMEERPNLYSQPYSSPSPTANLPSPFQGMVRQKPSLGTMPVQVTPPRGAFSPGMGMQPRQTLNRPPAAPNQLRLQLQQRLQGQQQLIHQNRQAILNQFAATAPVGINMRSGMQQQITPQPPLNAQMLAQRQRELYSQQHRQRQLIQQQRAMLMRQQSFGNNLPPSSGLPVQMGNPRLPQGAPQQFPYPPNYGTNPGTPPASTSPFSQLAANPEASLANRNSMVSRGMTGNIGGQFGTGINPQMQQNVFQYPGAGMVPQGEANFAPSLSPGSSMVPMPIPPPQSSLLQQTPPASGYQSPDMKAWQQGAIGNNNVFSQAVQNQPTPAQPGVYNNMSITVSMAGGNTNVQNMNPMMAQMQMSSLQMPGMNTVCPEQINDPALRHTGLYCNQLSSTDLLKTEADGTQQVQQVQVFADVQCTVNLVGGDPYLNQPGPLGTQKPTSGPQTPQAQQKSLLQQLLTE

Structure (SMILES)	inhibition [1]	inhibition [2]	inhibition [3]	inhibition [4]	inhibition [5]	inhibition [6]
CCCCN(c1ccccc1)c1ncnc(N)c1[N+](=O)[O-]	72.2% (active)	57.6% (active)	64.5% (active)	48.5% (active)	17.4%	44.7%
COCCn1c(C)cc(C(=O)CSc2nnnn2C2CCCC2)c1C	-7.91%	-5.21%	-99.2%	-66.8%	-19.6%	51.9% (active)
CN(C)C(=O)c1cccc(-c2cnc3sc(NCc4ccc5c(c4)OCO5)nn23)c1	53.2% (active)	35.7% (active)	51.8% (active)	33.7% (active)	8.86%	62.2% (active)
C=CCn1c(C)cc(C(=O)COc2ccc(C)nc2[N+](=O)[O-])c1C	33.7%	-8.11%	9.64%	-12.6%	-4.94%	65.9% (active)
Cc1ccc(OCC(=O)c2cc(C)n(Cc3cccs3)c2C)c([N+](=O)[O-])n1	21%	8.55%	24%	14.2%	10.7%	52.2% (active)
CCN(CC)Cc1c(O)ccc2c([N+](=O)[O-])c(C)n(-c3ccc(OC)cc3)c12	69% (active)	50.9% (active)	68.7% (active)	54.7% (active)	15.8%	41.4%
Cc1cc(C(=O)COC(=O)c2cccnc2Cl)c(C)n1CC1CCCO1 (stereo not given)	19.6%	27.6%	-18.2%	-20.1%	6.65%	56.6% (active)
CC(C)(C)OC(=O)NCCCCCNC(=O)c1nc[nH]c1C(=O)NCCCCCNC(=O)OC(C)(C)C	5.02%	13.7%	-20%	35.1% (active)	24.2%	34.1%
COc1ccc(Nc2ccnc3ccccc23)cc1	41.8%	30.3% (active)	52.8% (active)	26.4% (active)	-20.9%	30%
COc1ccc(-c2nc(-c3ccccn3)no2)cc1	63.4% (active)	48.2% (active)	16.6%	44.4% (active)	62.5% (active)	80.7% (active)
O=C(NC1CCCCC1)C(c1cccnc1)N(C(=O)CCl)c1cccc(Cl)c1 (stereo not given)	61.6% (active)	26.8%	33.4%	17.5%	39.6% (active)	56.3% (active)
CCn1c2ccccc2c2cnc(N=CN(C)C)c(C#N)c21	32%	19.6%	28.3%	21.4%	-28.4%	-0.33%
Cc1nc(SCC(=O)Nc2nc3ccccc3s2)c(C#N)c(C)c1C	92.7% (active)	88.5% (active)	82.4% (active)	83.2% (active)	92.1% (active)	96.9% (active)
COc1cccc(Nc2ncnc3ccc(Br)cc23)c1	43.5% (active)	31% (active)	51% (active)	30.9% (active)	-7.29%	34.5%
COc1ccc(-c2cncnc2-c2ccc(OC)cc2O)cc1	58.9% (active)	36.3% (active)	57.1% (active)	35% (active)	14.3%	42.5%
NNC(=O)c1cc2ccccc2cc1O	67.7% (active)	12.8%	37.5%	19.3%	16.4%	77.8% (active)
Cc1ccc(/C=C2\SC(=S)N(CCCC(=O)NC3CCCC3)C2=O)cc1	55.2% (active)	14.5%	41.5%	14.4%	79.5% (active)	89.4% (active)
Clc1ccccc1C1=Nn2c(nnc2-c2ccncc2)SC1	78.3% (active)	52.6% (active)	73.9% (active)	55.2% (active)	7.16%	46%
COc1ccc(C2=Nn3c(nnc3-c3ccncc3)SC2)cc1	65.2% (active)	48.6% (active)	57.8% (active)	37% (active)	12.8%	39.8%
S=C(c1ccc(-c2ccccc2)cc1)N1CCOCC1	9.3%	4.1%	33.3%	-6.87%	10.2%	79.1% (active)
